Data on 30 compounds can be found in PubChem BioAssay (NCATS).

Records with an inconclusive call do not appear. Values without a mark were called inactive. Activity calls are given as the source filed them. The call rests on the fitted dose curve; in most records, active means well fitted inhibition curve with a large enough effect; inconclusive means small, poorly fitted or top-dose-only effect; inactive means flat fitted curve, though single readings scatter.
Further: nearly all actives have a fitted effect of over 60% in size.

The first experiment concerns NIH3T3. Put plainly: Cytotoxic Profiling of Annotated Libraries Using Quantitative High-Throughput Screening (AID 1296008). Further: potency means the concentration at half of the fitted maximal effect. On max response: on the % scale 0 is the no-effect control and ±100 the full control effect. The settings on record: Five cell lines viability, CellTiter-Glo ATP luminescence, 48-72 h; max response: active compounds read low. Summed up:
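Cells exposed to compounds for 48 or 72 hr at 37 degrees Celsius. Viability read as ATP-coupled luminescence with CellTiter-Glo after 10 min at room temperature.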
As for `CN(C)[C@@H]1C(=O)C(C(N)=O)=C(O)[C@@]2(O)C(=O)C3=C(O)c4c(O)ccc(Cl)c4[C@@](C)(O)C3C[C@@H]12` (stereo partly specified), the call was inactive.

`CC(C)[C@H](NC(=O)c1nn(Cc2ccc(F)cc2)c2ccccc12)C(N)=O`: the max response is -27.5%.

On to `CN1CCCCC1Cn1cc(C(=O)c2cc([N+](=O)[O-])ccc2I)c2ccccc21` (stereo unspecified), for which the call was inactive.

Take `CC12CCC3C(C1)c1c(cc(O)c(C(=O)c4ccccc4)c1OC3(C)C)O2` (stereo unspecified): the max response was 3.12%.

For the compound `CN1C(=O)[C@@H](Cc2c[nH]c3ccccc23)N=C(c2ccccc2F)c2ccccc21`, the max response was -3.73%.

Regarding `CCC1C2CC3C4N(C)c5ccccc5C45CC(C2C5O)N3C1O` (stereo unspecified), the max response was 2.24%.

As for `C[C@@H]1O[C@@H](OC2CCC3(C=O)C(CCC4C3CCC3(C)C(C5=CC(=O)OC5)C(O)CC43O)C2)[C@H](O)[C@H](O)[C@H]1O[C@@H]1O[C@H](CO)[C@@H](O)[C@H](O)[C@H]1O` (stereo partly specified), the max response was 4.35%.

Consider `C=C(C)C(=O)O[C@H]1[C@@H]2[C@H](C)C(=O)O[C@@H]2C[C@@H](C)[C@@H]2C=CC(=O)[C@]21C`, for which the Potency was 8.05 µM (active).

With `CCN1C[C@]2(COC)CC[C@H](O)[C@@]34C5C[C@@H]6[C@@H](OC)C[C@@](OC(C)=O)(C5[C@@H]6OC(C)=O)[C@H]([C@H](OC)C23)[C@@H]14` (stereo partly specified), the max response is 2.14%.

As to `C[C@]12CC[C@H](O)C[C@@]1(O)CC[C@@H]1[C@@H]2CC[C@]2(C)[C@@H](c3ccc(=O)oc3)CC[C@]12O`, the max response was -7.45%.

For `CN1C(=O)N(c2ccc(C#N)c(C(F)(F)F)c2)C(=O)[C@@]1(CO)c1ccccc1`, the max response is 4.41%.

Take `CC(=O)O[C@H]1C[C@]2(O)[C@@H]3CC[C@@H]4C[C@@H](O)CC[C@]4(C)[C@H]3CC[C@]2(C)[C@H]1c1ccc(=O)oc1`: the max response was -9.3%.

In the case of `CCCCCn1cc(C(=O)Oc2cccc3cccnc23)c2ccccc21`, the max response is -5.3%.

In the case of `CN=C(NS(=O)(=O)c1ccc(Cl)cc1)N1C[C@H](c2ccccc2)C(c2ccc(Cl)cc2)=N1`, the max response is 4.13%.

`COC1CC(O[C@H]2CC[C@@]3(C)C(CCC4C3CC[C@]3(C)C(C5=CC(=O)OC5)CCC43O)C2)OC(C)C1OC1OC(COC2OC(CO)C(O)C(O)C2O)C(O)C(O)C1O` (stereo partly specified): the max response was 2.72%.

Consider `C=C(C)[C@@]12O[C@@H]1[C@@]1(C)C(=CC2=O)CC[C@@H](OC(C)=O)[C@@H]1C`, for which the Potency was 3.66 µM (active).

As for `CN1Cc2c(ccc3c2OCO3)[C@@H]2[C@H]1c1cc3c(cc1C[C@@H]2O)OCO3`, the Potency is 2.55 µM (active).

On to `CN(Cc1cccc(-c2ccncc2)c1)C(=O)Oc1ccc(-c2ccc(C(N)=O)cc2)cc1`, for which the max response was 2.66%.

For `CC1=CC2OC3CC(O)[C@](C)([C@@]2(C)C(O)C1=O)[C@]31CO1` (stereo partly specified), the Potency was 4.11 µM (active).

Regarding `CC[C@H](O)[C@@H](C)[C@H]1O[C@@H]1C[C@H](C)/C=C/C=C(\C)[C@H]1OC(=O)C[C@H](O)CC[C@@](C)(O)[C@@H](OC(C)=O)/C=C/[C@@H]1C`, the Potency was 0.0116 µM (active).

With `CN(C(=O)C(c1ccccc1)c1ccccc1)[C@H](CN1CC[C@H](O)C1)c1ccccc1`, the max response is 3.64%.

Regarding `COC(=O)C12C(=O)C(C)(O)C(=O)C1(C)C(C)=CC1C34CCC(OC3=O)C(C)(C)C4CCC12C` (stereo unspecified), the max response is -10.7%.

Regarding `CCOc1ccc(Oc2ccc(OCc3cc(F)ccc3F)cc2)c(N)c1`, the max response is -0.81%.

Regarding `Cc1ccc2c(c1)[C@H]1CN(C)CC[C@H]1N2C(=O)CSc1nnnn1-c1ccc(Cl)cc1`, the result was inactive.

`C=C1C2(C)CC3C(C)(O)C4=CC(=O)OC(C)(C)C4=CCC3(C)C13C(=O)OC(C)C3(O)C2=O` (stereo unspecified): the max response is -1.67%.

In the case of `CCCN(CCC)[C@@H]1CCc2ccc3[nH]c(C#N)cc3c2C1`, the compound was called inactive.

Turning to `C[C@]12CC[C@H](O)C[C@@H]1CC[C@@H]1[C@@H]2CC[C@]2(C)[C@@H](C3=CC(=O)OC3)CC[C@]12O`, the max response was 3.54%.

On to `CC(=O)OC[C@]12[C@H](OC(C)=O)C(=O)[C@@H]3[C@@H](O)[C@@]14O[C@@]3(C)COC(=O)c1cccnc1[C@@H](C)[C@H](C)C(=O)O[C@@H]([C@H](OC(C)=O)[C@@H]2OC(C)=O)[C@]4(C)O`, for which the max response is 0.381%.

With `Cc1c(N[C@@H](c2nnc(-c3ccc(C#N)cc3)o2)[C@H](C)O)ccc(C#N)c1Cl`, the max response was 4.88%.

Take `COc1ccc2c(c1)c(CCN(C)C)cn2S(=O)(=O)c1ccccc1`: the call was inactive.

A further experiment relates to CRL-7250. Put plainly: qHTS assay to identify novel small-molecules to repurpose for Merkel cell carcinoma treatment (AID 1296009). The conditions noted are these: MCC and control cell lines, CellTiter-Glo viability, 72 h; series mostly up to 92 µM. The method in brief: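 Cells were treated for 72 hr at 37 degree celsius with compounds in 8- or 11-point dose response. Viability was read by CellTiter-Glo luminescence, normalized to no-cell (cytotoxicity) and DMSO controls.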
As to `CC12CCC3C(C1)c1c(cc(O)c(C(=O)c4ccccc4)c1OC3(C)C)O2` (stereo unspecified), the Potency entry was “inactive”.

With `CN1C(=O)[C@@H](Cc2c[nH]c3ccccc23)N=C(c2ccccc2F)c2ccccc21`, the Potency result was “inactive”.

Regarding `CN1C(=O)N(c2ccc(C#N)c(C(F)(F)F)c2)C(=O)[C@@]1(CO)c1ccccc1`, the Potency entry was “inactive”.

Turning to `CCCCCn1cc(C(=O)Oc2cccc3cccnc23)c2ccccc21`, the Potency entry is “inactive”.

On to `CN=C(NS(=O)(=O)c1ccc(Cl)cc1)N1C[C@H](c2ccccc2)C(c2ccc(Cl)cc2)=N1`, for which the Potency entry was “inactive”.

On to `CN(Cc1cccc(-c2ccncc2)c1)C(=O)Oc1ccc(-c2ccc(C(N)=O)cc2)cc1`, for which the Potency entry is “inactive”.

For the compound `CN(C(=O)C(c1ccccc1)c1ccccc1)[C@H](CN1CC[C@H](O)C1)c1ccccc1`, the Potency entry was “inactive”.

In the case of `CCOc1ccc(Oc2ccc(OCc3cc(F)ccc3F)cc2)c(N)c1`, the Potency entry was “inactive”.

As to `CCCN(CCC)[C@@H]1CCc2ccc3[nH]c(C#N)cc3c2C1`, the Potency entry is “inactive”.

For the compound `CC(=O)OC[C@]12[C@H](OC(C)=O)C(=O)[C@@H]3[C@@H](O)[C@@]14O[C@@]3(C)COC(=O)c1cccnc1[C@@H](C)[C@H](C)C(=O)O[C@@H]([C@H](OC(C)=O)[C@@H]2OC(C)=O)[C@]4(C)O`, the Potency result was “inactive”.

For the compound `Cc1c(N[C@@H](c2nnc(-c3ccc(C#N)cc3)o2)[C@H](C)O)ccc(C#N)c1Cl`, the Potency result was “inactive”.
